The source of these data is ChEMBL document CHEMBL3433997, “St. Jude Leishmania screening dataset” (2016).

Molecules are shown by their SMILES.

Chain of Solute carrier family 2, facilitated glucose transporter member 1 (Homo sapiens) (P11166 whole entry): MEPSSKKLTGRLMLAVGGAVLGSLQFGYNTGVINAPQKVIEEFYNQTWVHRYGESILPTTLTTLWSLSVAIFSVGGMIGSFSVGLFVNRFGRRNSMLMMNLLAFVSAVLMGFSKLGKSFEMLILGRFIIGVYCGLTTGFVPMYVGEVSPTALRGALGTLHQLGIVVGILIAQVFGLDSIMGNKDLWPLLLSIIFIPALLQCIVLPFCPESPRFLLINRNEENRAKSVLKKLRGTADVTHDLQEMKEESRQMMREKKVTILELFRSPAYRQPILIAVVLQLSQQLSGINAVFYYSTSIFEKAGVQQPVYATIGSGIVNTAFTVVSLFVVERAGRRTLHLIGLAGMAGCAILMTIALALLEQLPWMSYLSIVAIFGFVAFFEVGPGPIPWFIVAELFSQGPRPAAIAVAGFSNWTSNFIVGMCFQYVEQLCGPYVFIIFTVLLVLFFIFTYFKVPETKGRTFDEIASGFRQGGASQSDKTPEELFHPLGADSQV

One test addresses Solute carrier family 2, facilitated glucose transporter member 1 (Homo sapiens) (UniProt P11166). In words: ST_JUDE_LEISH: Cytotoxicity at 2uM final concentration against transgenic Leishmania Mexicana promastigotes LmGLUT1 that are glucose transport deficient and complemented with the human glucose transporter GLUT1. Activity is measured by DNA content using SYBR green in vitro. Type of test: functional.
For `CNCCNCc1cccc(-c2cccc(-c3nc4cc(F)ccc4[nH]3)c2)c1`, the inhibition stood at 10.2%.

On to `CCN(Cc1cccc2ccccc12)c1ccc2nc(N)nc(N)c2c1`, for which the inhibition came to 97.2%.

For `Nc1c2c(nc3ccc(C(=O)Nc4cc(I)c(O)c(I)c4)cc13)CCCC2`, the inhibition was determined as 1.22%.

In the case of `CCCCCc1ccc(N2C(N)=NC(N)=NC2(C)C)cc1`, the inhibition worked out at 3.51%.

For `Cc1cccc2nc(-c3ccc(-c4ccc(CNCCCN5CCCC5=O)cc4)s3)[nH]c12`, the inhibition was found to be 2.02%.

For the compound `O=C(N[C@@H](Cc1ccccc1)C(=O)NCc1cccc2ccccc12)c1ccc(O)c(-c2ccc(Cl)c(Cl)c2)c1`, the inhibition was found to be 0.35%.

As to `Cc1[nH]c(C)c(-c2ccc(OCc3ccc(F)cc3)nc2)c(=O)c1Br`, the inhibition is 2.71%.

Consider `CCCN1CCC(c2c[nH]c3ccc(NC(=O)Nc4cccc(Cl)c4Cl)cc23)CC1`, for which the inhibition came out at 3.84%.

With `CCOc1cc(Cc2cnc(N)nc2N)ccc1OC`, the inhibition was 0.52%.

As for `Cc1cccc2nc(-c3ccc(-c4ccc(CN5CCN(CCO)CC5)cc4)cc3)[nH]c12`, the inhibition was found to be 25.5%.

In the case of `CN1CCCc2ccc(NC(=O)C=Cc3ccc(-c4ccc(F)cc4F)o3)cc2C1`, the inhibition came to 0.88%.

Turning to `CN1CCN(Cc2ccc(-c3ccc4c(Nc5ccc(F)cc5Cl)ccnc4c3)o2)CC1`, the inhibition worked out at 0.53%.

Consider `COc1ccc(-c2ccc(NC(=O)c3cccc(F)c3)cc2)cc1CN1CCCN(C)CC1`, for which the inhibition amounted to 4.26%.

Turning to `O=C(Nc1cccc(Cl)c1)c1cnc(N2CCN(c3ccncc3)CC2)c(Cl)c1`, the inhibition is 23.4%.

With `CN1CCN(c2cccc(-c3nnc(-c4ccc(OCC(=O)NCc5ccc(C(F)(F)F)cc5)c([N+](=O)[O-])c4)o3)c2)CC1`, the inhibition is 3.75%.

Turning to `Nc1nc(N)c2c(Sc3ccccc3)cccc2n1`, the inhibition was found to be 3.38%.

In the case of `N=C1NC(=O)C(=Cc2cn(-c3ccccc3)nc2-c2cccc(S(=O)(=O)N3CCCC3)c2)S1`, the inhibition was 8.5%.

On to `O=C(Nc1ccc2c(c1)OCO2)NC1CCN(c2ccnc(Nc3ccc(F)cc3)n2)C1` (centres undefined), for which the inhibition turned out to be 0.34%.

As to `CSc1ccc(C=CC(=O)NC(=O)c2ccccc2O)cc1`, the inhibition is 1.32%.

Turning to `FC(F)(F)COc1ccc(CNCCCCCCNCc2ccc(OCC(F)(F)F)c3ccccc23)c2ccccc12`, the inhibition turned out to be 113%.

For `COc1ccc(NC(=O)Nc2ccc(C)c(-c3ccc(C(=O)Nc4ccncc4)cc3)c2)cc1`, the inhibition is 1.53%.

In the case of `CC(C)C(=O)NC(Nc1ccc([N+](=O)[O-])cc1)C(Cl)(Cl)Cl` (centres undefined), the inhibition worked out at 3.83%.

Consider `Nc1cc(/C=C/c2ccc([N+](=O)[O-])s2)nc2ccccc12`, for which the inhibition is 16.4%.

Take `CCNc1cc(C(=O)N[C@@H](Cc2ccccc2)[C@H](O)CNC23CC4CC(CC(C4)C2)C3)cc(N2CCCCS2(=O)=O)c1`: the inhibition is 3.41%.

Another test deals with Hexose transporter 1 (Plasmodium falciparum) (UniProt O97467). Briefly: ST_JUDE_LEISH: Cytotoxicity at 2uM final concentration against transgenic Leishmania Mexicana promastigotes LmPfHT that are glucose transport deficient and complemented with the Plasmodium falciparum hexose transporter. Activity is measured by DNA content using SYBR green in vitro. In kind it is functional.
On to `CC(=O)Nc1nc(C(=O)Nc2cccc(-c3ccc(-c4nc5cc(F)ccc5[nH]4)cc3)c2)cs1`, for which the inhibition worked out at 1.38%.

In the case of `COc1ccc2nccc(N3CCC(CCNCc4ccc5c(n4)NC(=O)CS5)CC3)c2n1`, the inhibition was found to be 4.8%.

Consider `O=C(Nc1ccc(-c2nc3ccc(NC(=O)c4ccc(Br)cc4)cc3[nH]2)cc1)c1ccc(Br)cc1`, for which the inhibition was -0.68%.

With `Cc1ccc(CNC(=O)[C@H](Cc2ccccc2)Nc2cc(C)nc(NCC3CCCCC3)n2)cc1`, the inhibition was determined as 4.57%.

As for `O=C(Nc1ccsc1)Nc1cccc(-c2ccc(-c3nc4cc(C(F)(F)F)ccc4[nH]3)cc2)c1`, the inhibition is 6.27%.

In the case of `Cc1cccc2nc(-c3cccc(-c4cccc(C(=O)NCc5nccn5C)c4)c3)[nH]c12`, the inhibition was determined as 10.8%.

Regarding `CCN(CC)CCNc1ccnc2c3ccccc3n(C)c12`, the inhibition came out at 0.22%.

`COCCCNC(=O)c1ccc(O)c(-c2cc(Cl)cc(Cl)c2)c1`: the inhibition is -2.5%.

`CCC(C)c1ccc(O)c(NC(=O)c2cncc(Br)c2)c1` (centres undefined): the inhibition is 0.04%.

Regarding `CCCCCCCCOc1ccc(N2C(N)=NC(N)=NC2(C)C)cc1`, the inhibition turned out to be 3.69%.

As to `O=C(Nc1cn(-c2ccc(OCc3cccc(F)c3)c(Cl)c2)c2ncncc12)c1ccncc1`, the inhibition stood at 1.05%.

For the compound `CCCC(C)NC[C@@H](O)[C@H](Cc1ccccc1)NC(=O)c1cc(NCC)cc(N2CCCCS2(=O)=O)c1` (some centres undefined), the inhibition turned out to be 0.76%.

As to `CCN(CCNC(=O)Nc1cc(C(F)(F)F)cc(C(F)(F)F)c1)c1cccc(C)c1`, the inhibition came out at 4.69%.

Take `Cc1cccc2nc(-c3ccc(-c4ccc(CNCC(C)C)cc4)cc3)[nH]c12`: the inhibition worked out at 13.6%.

As for `Nc1cc(-c2ccc3ccccc3c2)nc2ccccc12`, the inhibition was 26.8%.

Regarding `c1csc(-c2nc(NCC3CCCO3)ncc2-c2ccsc2)n1` (centres undefined), the inhibition worked out at 2.71%.

Consider `CNCCNCc1cccc(-c2cccc(-c3nc4cc(F)ccc4[nH]3)c2)c1`, for which the inhibition is 7.92%.

Take `CCN(Cc1cccc2ccccc12)c1ccc2nc(N)nc(N)c2c1`: the inhibition was found to be 99%.

With `Nc1c2c(nc3ccc(C(=O)Nc4cc(I)c(O)c(I)c4)cc13)CCCC2`, the inhibition is 1.9%.

On to `CCCCCc1ccc(N2C(N)=NC(N)=NC2(C)C)cc1`, for which the inhibition was found to be 2.87%.

For the compound `Cc1cccc2nc(-c3ccc(-c4ccc(CNCCCN5CCCC5=O)cc4)s3)[nH]c12`, the inhibition is 3.54%.

Take `O=C(N[C@@H](Cc1ccccc1)C(=O)NCc1cccc2ccccc12)c1ccc(O)c(-c2ccc(Cl)c(Cl)c2)c1`: the inhibition stood at 2.09%.

For the compound `Cc1[nH]c(C)c(-c2ccc(OCc3ccc(F)cc3)nc2)c(=O)c1Br`, the inhibition was found to be 2.42%.

Turning to `CCCN1CCC(c2c[nH]c3ccc(NC(=O)Nc4cccc(Cl)c4Cl)cc23)CC1`, the inhibition is 2.45%.

With `CCOc1cc(Cc2cnc(N)nc2N)ccc1OC`, the inhibition stood at 0.12%.

As to `Cc1cccc2nc(-c3ccc(-c4ccc(CN5CCN(CCO)CC5)cc4)cc3)[nH]c12`, the inhibition was 31.3%.

For `CN1CCCc2ccc(NC(=O)C=Cc3ccc(-c4ccc(F)cc4F)o3)cc2C1`, the inhibition amounted to 0.81%.

Regarding `CN1CCN(Cc2ccc(-c3ccc4c(Nc5ccc(F)cc5Cl)ccnc4c3)o2)CC1`, the inhibition amounted to 0.83%.

With `COc1ccc(-c2ccc(NC(=O)c3cccc(F)c3)cc2)cc1CN1CCCN(C)CC1`, the inhibition was found to be 2.56%.

Regarding `O=C(Nc1cccc(Cl)c1)c1cnc(N2CCN(c3ccncc3)CC2)c(Cl)c1`, the inhibition was 42%.

Take `CN1CCN(c2cccc(-c3nnc(-c4ccc(OCC(=O)NCc5ccc(C(F)(F)F)cc5)c([N+](=O)[O-])c4)o3)c2)CC1`: the inhibition came to 3.68%.

With `Nc1nc(N)c2c(Sc3ccccc3)cccc2n1`, the inhibition is 3.48%.

As for `N=C1NC(=O)C(=Cc2cn(-c3ccccc3)nc2-c2cccc(S(=O)(=O)N3CCCC3)c2)S1`, the inhibition amounted to 6.98%.

In the case of `O=C(Nc1ccc2c(c1)OCO2)NC1CCN(c2ccnc(Nc3ccc(F)cc3)n2)C1` (centres undefined), the inhibition was 6.37%.

Turning to `CSc1ccc(C=CC(=O)NC(=O)c2ccccc2O)cc1`, the inhibition stood at 2.44%.

On to `FC(F)(F)COc1ccc(CNCCCCCCNCc2ccc(OCC(F)(F)F)c3ccccc23)c2ccccc12`, for which the inhibition amounted to 107%.

As to `COc1ccc(NC(=O)Nc2ccc(C)c(-c3ccc(C(=O)Nc4ccncc4)cc3)c2)cc1`, the inhibition was determined as 1.45%.

With `CC(C)C(=O)NC(Nc1ccc([N+](=O)[O-])cc1)C(Cl)(Cl)Cl` (centres undefined), the inhibition is 3.53%.

`Nc1cc(/C=C/c2ccc([N+](=O)[O-])s2)nc2ccccc12`: the inhibition was 16.5%.

Turning to `CCNc1cc(C(=O)N[C@@H](Cc2ccccc2)[C@H](O)CNC23CC4CC(CC(C4)C2)C3)cc(N2CCCCS2(=O)=O)c1`, the inhibition was determined as 3.36%.
